Reference: PubChem BioAssay (Tox21)
“And” between values parts separate entries of the source, which are not always exact repeats. Equal entries are not always repeated. Inconclusive results are not listed. Some structures have more than one record in an assay (separate samples or runs), and their calls can disagree. The source made the active and inactive calls. Unless noted, calls come from the whole dose curve; as a rule, active = well fitted curve in the direction sought with a large enough effect in the repeat runs; inconclusive = weak or mixed curves; inactive = no such curve, though single readings can be large; an effect the other way counts as inactive or inconclusive.

What was measured:
[1] = biological target: Thyrotropin receptor (Homo sapiens) (UniProt P16473); assay: qHTS assay to identify small molecule agonists of the thyroid stimulating hormone receptor (TSHR) signaling pathway (AID 1224843; calls by dose curve; note: nearly all actives have a fitted effect of over 45% in size)
Thyrotropin receptor (Homo sapiens), sequence (P16473 whole entry, looked up): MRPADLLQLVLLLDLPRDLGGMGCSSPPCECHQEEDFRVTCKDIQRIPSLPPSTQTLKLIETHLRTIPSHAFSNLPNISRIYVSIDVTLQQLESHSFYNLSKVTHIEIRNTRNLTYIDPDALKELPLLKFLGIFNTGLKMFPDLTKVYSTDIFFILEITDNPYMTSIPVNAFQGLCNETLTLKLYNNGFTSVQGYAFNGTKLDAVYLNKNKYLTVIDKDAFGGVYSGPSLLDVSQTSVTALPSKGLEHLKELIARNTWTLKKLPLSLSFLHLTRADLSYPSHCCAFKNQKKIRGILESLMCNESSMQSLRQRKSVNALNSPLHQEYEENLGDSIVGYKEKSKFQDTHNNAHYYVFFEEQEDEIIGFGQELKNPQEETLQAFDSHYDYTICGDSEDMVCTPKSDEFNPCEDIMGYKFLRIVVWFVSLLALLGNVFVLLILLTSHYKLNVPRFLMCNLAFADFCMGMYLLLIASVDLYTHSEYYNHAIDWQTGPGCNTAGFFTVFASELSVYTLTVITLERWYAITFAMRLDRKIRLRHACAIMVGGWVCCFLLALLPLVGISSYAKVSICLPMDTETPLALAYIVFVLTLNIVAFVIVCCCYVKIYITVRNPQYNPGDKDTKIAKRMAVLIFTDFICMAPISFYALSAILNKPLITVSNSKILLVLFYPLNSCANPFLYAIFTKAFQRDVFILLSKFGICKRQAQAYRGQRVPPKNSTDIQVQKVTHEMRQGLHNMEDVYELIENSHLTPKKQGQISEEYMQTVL
In short: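 Cell line HEK293 with TSHR; density 800/well. Exposure 30 min RT. Readout HTRF cAMP (cAMP-d2/anti-cAMP-cryptate), 1 h RT before reading.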

[2] = qHTS assay to identify small molecule agonists of the hypoxia (HIF-1) signaling pathway - cell viability counter screen (AID 1224844; calls by dose curve; note: nearly all actives have a fitted effect of over 50% in size)
In short: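 Tox21 10K compounds were added to HRE-bla ME-180 cells (0.5% dialyzed FBS) and incubated 17 hrs at 37C; ATP-based CellTiter-Glo luminescence then reported cell viability in the same wells.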

[3] = qHTS assay to identify small molecule agonists of H2AX - cell viability counter screen (AID 1224847; calls by dose curve; note: top concentration of the series differs between compounds; nearly all actives have a fitted effect of over 30% in size)
In short: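 Compounds tested at 15 concentrations were incubated 3 hr at 37C with wild-type CHO-K1 cells; cellular ATP-based luminescence (CellTiter-Glo) indicated viability.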

[4] = qHTS assay to identify small molecule antagonists of the estrogen related receptor (ERR) signaling pathway from Tox21 library (AID 1224848); note: nearly all actives have a fitted effect of over 50% in size; note: potency is the fitted concentration of half-maximal effect
In short: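 Screening used an ERR reporter line supplied by NTP, exposed for 18 h at 37 C to library compounds delivered in DMSO. Signal was luciferase luminescence developed with ONE-Glo at room temperature for 30 min.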

[5] = qHTS assay to identify small molecule agonists of the estrogen related receptor (ERR) signaling pathway from Tox21 library (AID 1224849; calls by dose curve; note: nearly all actives have a fitted effect of over 15% in size); details: ERR reporter cell line, ONE-Glo luciferase, 18 h
In short: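 Agonist signal is luciferase luminescence from an ERR reporter cell line treated 18 h at 37 C with DMSO-dissolved compounds, read 30 min after ONE-Glo addition at room temperature.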

[6] = qHTS RealTime-Glo MT Cell Viability Assay in HepG2 cells - 24 hour (AID 1224867); note: nearly all actives have a fitted effect of over 50% in size
In short: (§1)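 HepG2 cells (600/well) were dispensed with RealTime-Glo reagents, incubated 5 h at 37 °C, then treated with compounds in DMSO for up to 40 h. Nonlytic NanoLuc luminescence reflecting viable cells was read at each stated time point.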

[7] = qHTS RealTime-Glo MT Cell Viability Assay in HEK293 cells - 32 hour (AID 1224868); note: top concentration of the series differs between compounds; nearly all actives have a fitted effect of over 50% in size
In short: (§2)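 HEK293 cells seeded with NanoLuc/prosubstrate reagent, rested 5 h at 37 C, then dosed and kept at 37 C up to 40 h. Nonlytic real-time luminescence from viable cells read at 0, 8, 16, 24, 32 and 40 h.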

[8] = A CellTox Green Cytotoxicity Assay to monitor cytotoxicity in HEK293 cells - 0 hour (AID 1224869); note: nearly all actives have a fitted effect of over 50% in size; note: potency is the fitted concentration of half-maximal effect
In short: (§3)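 Cytotoxicity was tracked continuously in HEK293 cells by a DNA-binding dye excluded from viable cells. Compounds were transferred in DMSO 5 h after seeding; fluorescence was recorded at intervals up to 40 h.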

[9] = A CellTox Green Cytotoxicity Assay to monitor cytotoxicity in HEK293 cells - 40 hour (AID 1224871); note: nearly all actives have a fitted effect of over 45% in size
In short: as §3

[10] = qHTS RealTime-Glo MT Cell Viability Assay in HEK293 cells - 16 hour (AID 1224872)
In short: as §2

[11] = qHTS RealTime-Glo MT Cell Viability Assay in HepG2 cells - 8 hour (AID 1224873); note: nearly all actives have a fitted effect of over 55% in size
In short: (§4)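 HepG2 cells mixed with RealTime-Glo MT reagents (NanoLuc plus cell-permeant prosubstrate) were seeded at 600 cells/well, incubated 5 h at 37 C/5% CO2, then pinned with compounds in DMSO; nonlytic luminescence tracked viability during 40 h treatment.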

[12] = qHTS RealTime-Glo MT Cell Viability Assay in HEK293 cells - 40 hour (AID 1224874); details: RealTime-Glo luminescence; max response: stronger effect = lower value; note: nearly all actives have a fitted effect of over 50% in size
In short: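 Nonlytic bioluminescent viability monitoring. HEK293 at 600 cells/well with reagent; 5 h settle; compound transfer by pintool; plates held at 37 C and read at set time points.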

[13] = A CellTox Green Cytotoxicity Assay to monitor cytotoxicity in HEK293 cells - 24 hour (AID 1224875); note: nearly all actives have a fitted effect of over 45% in size
In short: as §3

[14] = A CellTox Green Cytotoxicity Assay to monitor cytotoxicity in HepG2 cells - 16 hour (AID 1224876); note: nearly all actives have a fitted effect of over 45% in size; note: potency is the fitted concentration of half-maximal effect
In short: (§5)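 Real-time, homogeneous cytotoxicity readout: dead-cell DNA staining by CellTox Green in HepG2 monolayers, fluorescence measured at timed intervals up to 40 h of continuous compound exposure.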

[15] = qHTS RealTime-Glo MT Cell Viability Assay in HepG2 cells - 32 hour (AID 1224877); note: nearly all actives have a fitted effect of over 55% in size
In short: as §1

[16] = A CellTox Green Cytotoxicity Assay to monitor cytotoxicity in HepG2 cells - 24 hour (AID 1224878); note: nearly all actives have a fitted effect of over 45% in size; note: potency is the fitted concentration of half-maximal effect
In short: as §5

[17] = A CellTox Green Cytotoxicity Assay to monitor cytotoxicity in HepG2 cells - 40 hour (AID 1224879); note: nearly all actives have a fitted effect of over 40% in size; note: potency is the fitted concentration of half-maximal effect
In short: as §5

[18] = qHTS assay to identify small molecule agonists of H2AX (AID 1224845; active = well fitted activation curve with a large enough effect in the signal ratio in the repeat runs, not every such curve was filed as active; the % refers to the signal ratio)
In short: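 Wild-type CHO-K1 cells plated overnight, then exposed 3 hr at 37C to compounds at 15 concentrations (0.76% DMSO). Lysed, then HTRF anti-pH2AX(S139)-cryptate/anti-H2AX-d2 detection after 24 hr at room temperature; emissions 665 and 620 nm.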

[19] = qHTS assay to identify small molecule agonists of the hypoxia (HIF-1) signaling pathway (AID 1224846; active = well fitted activation curve with a large enough effect in the signal ratio in the repeat runs, not every such curve was filed as active; the % refers to the signal ratio)
In short: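 Steps: seed ME-180 HRE-bla cells (2,000/well, 0.5% dialyzed FBS); incubate 5 hrs at 37C; pin-transfer compounds or DMSO; incubate 17 hrs; add LiveBLAzer B/G substrate CCF4-AM; measure reporter activation by FRET.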

[20] = qHTS RealTime-Glo MT Cell Viability Assay in HepG2 cells - 40 hour (AID 1224870); note: nearly all actives have a fitted effect of over 50% in size
In short: as §4
% is set by controls: 0 for no effect and ±100 for the full control effect.

[N-]=[N+]=CC(=O)OC[C@H](N)C(=O)O
27.5 µM (active) and inactive: Potency [14]
24.5 µM (active) and inactive: Potency [16]
38.9 µM (active) and inactive: Potency [8]
inactive: Potency [1] | Potency [2] | Potency [3] | Potency [4] | activity change, positive = activation ([5]; at 42.5 µM (top of the series)) 3.09% | activity change, positive = activation ([5]; at 92.4 µM (top of the series)) 5.95% | outcome [6] | Potency [7] | Potency [9] | outcome [10] | outcome [11] | max response [12] 8.97% and 11.4% | Potency [13] | outcome [15]
43.6 µM (active) and inactive: Potency [17]

Cc1cccc(N)c1C
inactive: Potency [1] | Potency [18] | outcome [19] | Potency [3] | outcome [6] | Potency [7] | Potency [8] | Potency [9] | outcome [10] | outcome [11] | max response [12] -0.402% and 10.2% | Potency [14] | outcome [15] | Potency [16] | Potency [17]

CN1C(=O)CCS(=O)(=O)C1c1ccc(Cl)cc1 (stereo not given)
inactive: Potency [1] | Potency [2] | Potency [3] | outcome [6] | Potency [7] | Potency [8] | outcome [20] | Potency [9] | outcome [10] | outcome [11] | max response [12] 4.07% and -0.966% | Potency [13] | Potency [14] | outcome [15] | Potency [16] | Potency [17]

CC(C)(C)C(=O)CCl
inactive: Potency [1] | Potency [18] | outcome [19] | Potency [3] | Potency [4] | activity change, positive = activation ([5]; at 92.4 µM (top of the series)) 2.78% and 6.55% | outcome [6] | Potency [7] | Potency [8] | Potency [9] | outcome [10] | outcome [11] | max response [12] 4.78% and -0.671% | Potency [13] | Potency [14] | Potency [16] | Potency [17]

O=C(O)C1C(C(=O)O)C2(Cl)C(Cl)=C(Cl)C1(Cl)C2(Cl)Cl (stereo not given)
inactive: Potency [1] | Potency [18] | Potency [3] | outcome [6] | Potency [7] | Potency [8] | Potency [9] | outcome [10] | outcome [11] | max response [12] 9.62% and 1.68% | Potency [14] | Potency [16] | Potency [17]

Nc1ncc([N+](=O)[O-])s1
inactive: Potency [1] | outcome [19] | Potency [3] | Potency [4] | activity change, positive = activation ([5]; at 92.4 µM (top of the series)) 2.32% and 6.46% | outcome [6] | Potency [7] | Potency [8] | outcome [20] | Potency [9] | outcome [10] | outcome [11] | Potency [13] | Potency [14] | outcome [15] | Potency [16] | Potency [17]

Cl/C=C/Cl
inactive: Potency [1] | Potency [18] | outcome [19] | Potency [3] | outcome [6] | Potency [7] | Potency [8] | Potency [9] | outcome [10] | outcome [11] | Potency [13] | Potency [14] | Potency [16] | Potency [17]

Cc1cccc(C)c1N
inactive: Potency [1] | Potency [18] | outcome [19] | Potency [3] | outcome [6] | Potency [7] | Potency [8] | outcome [20] | Potency [9] | outcome [10] | outcome [11] | max response [12] -0.963% and 19.7% | Potency [14] | outcome [15] | Potency [16] | Potency [17]

C=C(C)C(=O)OCC(CC)CCCC (stereo not given)
24.8 µM (active) and inactive: Potency [4]
inactive: Potency [1] | outcome [19] | Potency [3] | activity change, positive = activation ([5]; at 92.4 µM (top of the series)) -78.2% and 4.6% | outcome [6] | Potency [7] | Potency [8] | outcome [20] | Potency [9] | outcome [10] | outcome [11] | max response [12] 1.51% | Potency [13] | Potency [14] | outcome [15] | Potency [16] | Potency [17]

C=CCN=C=S
inactive: Potency [1] | outcome [19] | Potency [3] | Potency [4] | activity change, positive = activation ([5]; at 92.4 µM (top of the series)) 10.8% and 0.847% | outcome [6] | Potency [7] | Potency [8] | Potency [9] | outcome [10] | outcome [11] | max response [12] 17.8% and 1.95% | Potency [14] | Potency [16] | Potency [17]

C=CC(=O)OCC(CC)CCCC (stereo not given)
inactive: Potency [1] | Potency [18] | outcome [19] | Potency [3] | Potency [4] | activity change, positive = activation ([5]; at 92.4 µM (top of the series)) 0.98% and -12% | outcome [6] | Potency [7] | Potency [8] | Potency [9] | outcome [10] | outcome [11] | max response [12] 13.3% | Potency [14] | outcome [15] | Potency [16] | Potency [17]

FC(F)(F)c1ccc(Cl)cc1
inactive: Potency [1] | Potency [18] | outcome [19] | Potency [3] | outcome [6] | Potency [7] | Potency [8] | outcome [20] | Potency [9] | outcome [10] | outcome [11] | max response [12] 3.01% and 8.11% | Potency [14] | outcome [15] | Potency [16] | Potency [17]

Cc1cc(O)ccc1Cl
inactive: Potency [1] | outcome [19] | Potency [3] | Potency [4] | activity change, positive = activation ([5]; at 42.5 µM (top of the series)) 6.83% | activity change, positive = activation ([5]; at 92.4 µM (top of the series)) 0.807% and 6.83% | outcome [6] | Potency [7] | Potency [8] | Potency [9] | outcome [10] | outcome [11] | max response [12] -0.728% and -2.63% and 0.546% | Potency [14] | Potency [16] | Potency [17]

N#Cc1ccccn1
inactive: Potency [1] | Potency [18] | outcome [19] | Potency [3] | outcome [6] | Potency [7] | Potency [8] | outcome [20] | Potency [9] | outcome [10] | outcome [11] | max response [12] -0.449% and 4.77% | Potency [13] | Potency [14] | outcome [15] | Potency [16] | Potency [17]
